Results: PubChem BioAssay (NCATS)
Where “and” joins values, the source holds several entries; their conditions need not be identical. Identical values can stand only once. Records with an inconclusive call do not appear. More than one record can exist for a structure, and the calls need not agree. Calls of active or inactive are those of the source. Calls come from the whole dose curve; as a rule, active = well fitted inhibition curve with a large enough effect; inconclusive = small, poorly fitted or top-dose-only effect, or effect the other way; inactive = flat fitted curve, though single readings scatter.
Potency is the fitted concentration of half-maximal effect.

Test: qHTS for Inhibitors of Plasmodium falciparum (CP250) proliferation (AID 504320)
Conditions: P. falciparum CP250 in erythrocytes, SYBR Green DNA, 72 h; series mostly up to 6.7 µM; activity change, negative = inhibition: at the top concentration
Description: Plasmodium falciparum is a virulent malarial parasite that kills 1-2 million people worldwide each year. Malaria not only inflicts tremendous suffering and morbidity on the human population, but has dramatically influenced the course of civilization with profound sociological and economic implications (Shah, S. 2010). Transmitted by mosquitoes, the sporozoite form of the parasite enters the blood stream to infect hepatocytes, where they become merozoites that infect red blood cells (erythrocytes). Within erythrocytes, merozoites begin a […] cycle of growth and division, after which the parasite is released to infect new red blood cells. Gametocytes, which form within erythrocytes as well, circulate in the bloodstream and are ingested by the mosquito, thereby completing the life cycle (see CDC website). To profile malarial lines for differential chemical responses and to identify inhibitors of malarial growth, an assay that measures P. falciparum growth and replication within erythrocytes was employed. This assay uses a DNA binding fluorescent dye (SYBR Green) to detect parasite DNA following cell lysis. Because mature erythrocytes lack DNA, only Plasmodium-derived DNA is detected. The P. falciparum line cp250, derived from a malarial isolate from Cambodia, (Mu, J., et al. 2010) was added to the panel of lines, Dd2, HB3, 7G8 and GB4 in this study. Laboratory of Assay Development and Screening Technology [ADST] and NIH Chemical Genomics Center [NCGC] Boston University, Chemistry Department, Center for Chemical Methodology and Library Development [CMLD-BU] NIH National Institute of Allergy and Infectious Diseases [NIAID]
ADST Assay Protocol Summary: The 1536-well SYBR Green viability assay was based on the method of Bennett et al (2004) and described previously in 1536-well format (Yuan J., et al. 2009). For screening 3 ul culture medium was dispensed into 1536 well black clear bottom plates (Aurora Biotechnologies) using a Multidrop Combi (Thermo Fisher Scientific Inc.), 23 nL compounds in DMSO were added by a pin transfer (Cleveland, P.H. and Koutz, P.J, 2005) using a pin tool-based delivery system (Kalypsys), and 5 ul of erythrocytes infected with P. falciparum one of five lines (cp250, Dd2, HB3, 7G8 or GB4, 0.3% parasitemia, 2.5% hematocrit final concentration) were added. The plates were incubated at 37C in a humidified incubator in 5% CO2 for 72 h, and 2 ul lysis buffer (20 mM Tris HCl, 10 mM EDTA, 0.16% saponin, 1.6% triton X, 10X SYBR Green I (supplied as 10,000X final concentration by Invitrogen) was added to each well. The plates were mixed for 25 sec with gentle shaking and incubated overnight at room temperature in the dark. The following morning, fluorescence intensity at 485(14) nm excitation and 535(25) nm emission wavelengths was measured on an EnVision (Perkin Elmer) plate reader. Plate reads were normalized relative to the control inhibitor (0.29 uM artemisinin) and vehicle (DMSO) wells present on each plate and then corrected by an algorithm using vehicle-only control plates at the beginning and end of the compound plate stack. References Shah, S. (2010). The Fever: how malaria has ruled humankind for 500,000 years. New York, Sarah Crichton Books. CDC web site, http://www.cdc.gov/malaria/about/biology/index.html Mu, J., Myers, R.A., Jiang, H., Liu, S., Ricklefs, S., Waisberg, M., Chotivanich, K., Wilairatana, P., Krudsood, S., White, N.J., et Plasmodium falciparum genome-wide scans for positive selection, recombination hot spots and resistance to antimalarial drugs Nature Genetics 2010, 42, pp 268-271 Bennett TN, Paguio, M., Gligorijevic, B., Seudieu, C., Kosar, A. D., Davidson, E., and Roepe, P. D. Novel, rapid, and inexpensive cell-based quantification of antimalarial drug efficacy Antimicrobial Agents Chemother. 2004, 48(5): pp 1807-10 Yuan J, Johnson RL, Huang RL, Wichterman J, Jiang HY, Hayton K, Fidock DA, Wellems TE, Inglese J, Austin CP, Su XZ. […]
In the case of COc1ccc2c(c1)O[C@@H](c1ccc3c(c1)OCO3)[C@H](OC(=O)Nc1ccc(C)c(Br)c1)C2=O, the “activity change, negative = inhibition” value is reported as 0.938% (inactive). With C=CCOC(=O)N[C@H](c1ccco1)C(C(C)=O)C(C)=O the “activity change, negative = inhibition” value was 6.27% (inactive). In the case of CCN1C(=O)N[C@@H](c2cccc(C(F)(F)F)c2)[C@H](C(C)=O)[C@H]1C, the Potency is reported as “inactive”. In the case of CCN1C(=NCc2ccc(OC)cc2)NC(c2ccccc2)C(C(=O)OC)=C1C (stereo not given), the “activity change, negative = inhibition” value is reported as -18.8% (inactive). In the case of CCN1C(=O)N(C)C(c2ccccc2)C(C(=O)OC)=C1C (stereo not given), the “activity change, negative = inhibition” value is reported as 3.89% (inactive). For CC1=CC[C@@H](C)O[C@@]2(C1)C(=O)Nc1ccccc12, the Potency was “inactive”. In the case of COC(=O)CC=C1c2ccccc2OC[C@@H](OC)[C@H]1C, the “activity change, negative = inhibition” value is reported as -1.58% (inactive). For C=CCOC(=O)N[C@H](C(C(=O)OC)=C(C)NCc1ccccc1)c1cccc(OC)c1, the “activity change, negative = inhibition” value was 8.14% (inactive). With COC(=O)C(=Cc1cc(Br)c(OC)c(Br)c1)C(=O)OC the “activity change, negative = inhibition” value was 3.69% (inactive). For CC=Cc1cc2ccccc2c2c(C(=O)OC)c(C(=O)OC)c(C(=O)OC(C)(C)C)n12, the “activity change, negative = inhibition” value was 6.07% (inactive). In the case of CC1(OC(=O)C2CCCC2)C(=O)C=C2C=C(c3ccsc3)N(Cc3ccc4c(c3)OCO4)C=C2C1=O (stereo not given), the Potency is reported as “inactive”. For CCCCCCC1=Cc2cc(OC)c(OC)cc2C(C(C(C)=O)C(=O)OCC)O1 (stereo not given), the “activity change, negative = inhibition” value was 1.96% (inactive). In the case of COC(=O)CC=C[C@@H](C)[C@@H](C=NO[C@H](C)c1cn([C@@H]2COC[C@@H]2O)nn1)N[S+](=O)([O-])c1ccc(C)cc1, the “activity change, negative = inhibition” value is reported as 0.276% (inactive). With C=CCOCCC=C1c2ccccc2[C@@H](OC)[C@@H]1C the “activity change, negative = inhibition” value was -4.33% (inactive). In the case of Cc1cccc(C)c1Nc1oc(-c2ccccc2)nc1-c1ccccc1F, the “activity change, negative = inhibition” value is reported as -18.3% (inactive). In the case of COc1ccc(O[C@H]2C=C[C@@H](c3ccccc3)O[C@H]2COC(=O)NCc2cccc3ccccc23)cc1, the “activity change, negative = inhibition” value is reported as 10.7% (inactive). For C[C@H]1C=CCC(=O)N[C@@H](c2ccccc2)[C@@H](C)C=CCC(=O)N[C@@H]1c1ccccc1, the “activity change, negative = inhibition” value was -6.43% (inactive). For CC(C)CON=C1C[C@@H](O)[C@@H](O)[C@@H]2[C@H]3C(=O)N(c4ccc(F)cc4F)C(=O)[C@@H]3CC[C@@H]12, the “activity change, negative = inhibition” value was 4.31% (inactive). With COc1ccc2c(c1)[C@@]1(OCCC=C[C@@H]1C)C(=O)N2CC=C(C)CCC=C(C)C the “activity change, negative = inhibition” value was 3.65% (inactive). For C=CCN1C=C2C(=O)C(C)(OC(=O)c3ccc(OC)cc3)C(=O)C(c3ccco3)=C2C=C1CCCC (stereo not given), the Potency was “inactive”. For CC1=CC[C@@H](COc2ccccc2)O[C@@]2(C1)C(=O)Nc1ccccc12, the “activity change, negative = inhibition” value was 1.61% (inactive). With C=CCN1c2ccccc2[C@]23CCC(=O)N(CC4CC4)C2=NC(C(=O)OC)=C(C(=O)OC)[C@H]13 the “activity change, negative = inhibition” value was -6.31% (inactive). For CC1(OC(=O)c2ccc(Cl)nc2)C(=O)C=C2C=C3CCCN3C=C2C1=O (stereo not given), the Potency was “inactive”. In the case of COC(=O)[C@H]1[C@@H](c2ccccc2)NC(=O)O[C@@H]1C, the “activity change, negative = inhibition” value is reported as -3.04% (inactive). For COc1cc2c(cc1OC)[C@@]1(c3ccccc3)CCCC[C@H]1[C@@H]2NC(=O)C(F)(F)F, the “activity change, negative = inhibition” value was 5.8% (inactive). With COc1ccc(O[C@H]2C=C[C@@H](c3ccccc3)O[C@H]2CON=C2[C@H]3CCn4c(=O)n(-c5ccccc5)c(=O)n4[C@@H]3[C@H](O)[C@@H]3O[C@H]23)cc1 the “activity change, negative = inhibition” value was 10.2% (inactive). In the case of COC(=O)[C@H](COC(C)(C)C)NC(=O)O[C@H]1C(=O)c2ccc(OC)cc2O[C@@H]1c1ccc2c(c1)OCO2, the “activity change, negative = inhibition” value is reported as -2.23% (inactive). With C[C@@H]1C=CCC(=O)N[C@@H](c2ccccc2)[C@H](C)C=CCC(=O)N[C@@H]1c1ccccc1 the “activity change, negative = inhibition” value was -2.24% (inactive). For CC=CCCN1C=C(C(C)=O)C(c2ccccc2)NC1=O (stereo not given), the “activity change, negative = inhibition” value was 1.58% (inactive). For C=CCNC(=O)N1CCc2nc(-c3ccccc3)c3c(c2C1)CO[C@@H](C)C3, the Potency was “inactive”. In the case of COCC=CC1=CC2=CC(=O)C(C)(OC(=O)c3cnc4ccccc4n3)C(=O)C2=CN1CCCCO (stereo not given), the “activity change, negative = inhibition” value is reported as 6.05% (inactive). With CC1(OC(=O)CCc2ccccc2)C(=O)C=C2C=C(c3ccc(C#N)cc3)N(C(CO)CO)C=C2C1=O (stereo not given) the Potency was “inactive”. For CC1(O)C(=O)C=C2C=C3CCCN3C=C2C1=O (stereo not given), the “activity change, negative = inhibition” value was 4.81% (inactive). In the case of COC(=O)C1=C[C@@]2(c3ccc(OC)cc3[C@@H](OC)[C@@H]2C)[C@@H]2C=C[C@@H]1C2, the “activity change, negative = inhibition” value is reported as -15.8% (inactive). For COCCN1C(=O)CC[C@@]23C1=NC(C(=O)OC)=C(C(=O)OC)[C@@H]2N(Cc1ccccc1)c1ccccc13, the “activity change, negative = inhibition” value was -1.75% (inactive). In the case of O=C1[C@H]2[C@@H]3[C@@H](O)[C@H](O)CC(=NOCc4ccccc4)[C@H]3CC[C@H]2C(=O)N1Cc1ccc2c(c1)OCO2, the “activity change, negative = inhibition” value is reported as -1.08% (inactive). In the case of CCN1C(=O)N[C@@H](c2ccccc2)[C@@H](C(=O)OC)[C@H]1C, the Potency is reported as “inactive”. In the case of COc1cccc([C@H]2Oc3ccc(OC)cc3C(=NOCC[C@@H]3C=C[C@H](OC(C)=O)[C@@H](COC(C)=O)O3)[C@H]2O)c1, the “activity change, negative = inhibition” value is reported as 0.715% (inactive). For C=C(C)C(O)C=Cc1ccc(C(F)(F)F)cc1 (stereo not given), the “activity change, negative = inhibition” value was -0.699% (inactive). For Cc1ccccc1Nc1oc(-c2ccccc2)nc1CCc1ccccc1, the Potency was “inactive and 1.51 µM (active)”.
